Compound activity deposited in PubChem BioAssay by National Center for Advancing Translational Sciences (NCATS).
MARV entry inh: Marburg virus entry inhibition; Marburg virus pseudotyped entry inhibition, cell reporter; Potency, µM (top dose mostly 37.8 µM), without a hit: at the highest dose activity change, negative = inhibition, actives largely listed as inhibitors; actives 1.8% (n = 300,000); AID 540276; calls by dose curve; tested in HEK293 cells; further: potency means the concentration at half of the fitted maximal effect; on the % scale 0 is the no-effect control and ±100 the full control effect
VACV mCherry inh: inhibitors of vaccinia virus infection (mCherry reporter signal). Vaccinia virus mCherry reporter infection, fluorescence. Potency, µM (doses to about 36.5 µM), for inactives: at the top dose activity change, negative = inhibition, usual class: inhibitors. actives 0.63% (n = 310,000); calls by dose curve; tested in A549 cells; further: potency means the concentration at half of the fitted maximal effect; on the % scale 0 is the no-effect control and ±100 the full control effect; nearly all actives have a fitted effect of over 35% in size
Lassa entry inh: blocks Lassa virus binding to or entry into cells; Potency, µM (series often up to 37.9 µM), for the others: at the top dose activity change, negative = inhibition, hits mostly inhibitors; actives 1.2% (n = 300,000); Lassa virus pseudotype entry inhibition, cell reporter; calls by dose curve; tested in HEK293 cells; further: potency means the concentration at half of the fitted maximal effect; on the % scale 0 is the no-effect control and ±100 the full control effect; nearly all actives have a fitted effect of over 50% in size
VACV Venus inh: vaccinia inhibition (Venus reporter); Vaccinia virus Venus reporter expression, fluorescence; Potency, µM (titrated, usually from 36.5 µM), without a hit: at the top dose activity change, negative = inhibition, hits mostly inhibitors; actives 0.46% (n = 330,000); AID 720580; calls by dose curve; tested in A549 cells; further: potency means the concentration at half of the fitted maximal effect; on the % scale 0 is the no-effect control and ±100 the full control effect; nearly all actives have a fitted effect of over 30% in size
HCMV antiviral: human cytomegalovirus inhibition; AID 1259415; HFF cells, HCMV-luciferase reporter, 72 h; hits give low values; activity change, negative = inhibition, % at 57.5 µM; actives 4.5% (n = 410,000); in the data active means activity change below about -60%; inconclusive means no clear call, values can overlap the other calls; inactive means above about -39%; further: on the % scale 0 is the no-effect control and ±100 the full control effect
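Luciferase read-out from HCMV-luciferase-infected HFFs (MOI 1 PFU/cell) 72 h post infection at 37C; compounds added after 16 h cell attachment; activity normalized between buffer-only basal and Salinomycin (10uM) inhibitor controls.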
FMDV inh: foot and mouth disease virus antiviral activity | actives 1.2% (n = 410,000) | Potency, µM (highest dose often 57.9 µM), without a hit: at the highest dose activity change, negative = inhibition, hits mostly inhibitors | AID 1159524 | FMDV antiviral cell-based qHTS; calls by dose curve; tested in HEK293T cells; further: read-out not given here; potency means the concentration at half of the fitted maximal effect; on the % scale 0 is the no-effect control and ±100 the full control effect; nearly all actives have a fitted effect of over 45% in size
G2M arrest HeLa: causes HeLa cells to arrest in G2/M phase | Potency, µM, most hits filed as inhibitors | actives 60% (n = 25) | shares compounds with MARV entry inh | HeLa cell cycle G2/M arrest, Hoechst DNA content imaging
WI-38 cytotox: toxic to WI-38 fibroblasts in PNC inhibitor counter-screen. Potency, µM (top dose mostly 46.1 µM), without a hit: at the top dose activity change, negative = cytotoxicity, actives largely listed as inhibitors. 120 tested, under 10 active. WI-38 normal lung fibroblasts, ATPLite luminescence ATP viability, 24 h. shares compounds with MARV entry inh
PNC inh conf: confirmation of perinucleolar compartment assembly inhibitors; PC3M PTB-GFP, PNC prevalence imaging, 16 h; AID 2730; actives 50% (n = 120); Potency, µM (highest dose often 46.1 µM), for the others: at the highest dose activity, negative = PNC inhibition, most hits filed as inhibitors; shares compounds with MARV entry inh
PC3M casp3-7: PC3M caspase 3/7 activation by PNC inhibitor hits; shares compounds with MARV entry inh; 120 tested, under 10 active; activity change, positive = activation, % at 46.1 µM; PC3M-GFP caspase 3/7 activation, luminescence, 24 h
* hit, by the source's call; i = inactive; ? = inconclusive; nt = no result shown; ! = not confirmed by another sample; [ ] = remark or other dose. Sampled rows, rich in hits. Any-hit rate of the full collection: about 6.5%. Unless noted, the call rests on the fitted dose curve; in most records, active means well fitted curve in the direction sought with a large enough effect; inconclusive means small, poorly fitted or top-dose-only effect, or another doubt; inactive means no such curve, though single readings can be large; an effect the other way counts as inactive or inconclusive.

SMILES	MARV entry inh	VACV mCherry inh	Lassa entry inh	VACV Venus inh	HCMV antiviral	FMDV inh	WI-38 cytotox	PNC inh conf	PC3M casp3-7	others
Cc1cccc(-n2c(SCC(=O)Nc3ncc(Cl)cc3Cl)nc3ccccc32)c1	1.2µM*	3.2µM*	0.82µM*	-24%	-99*	0%	-15%	5µM*	-4
C#CCn1c(S(=O)(=O)Cc2ccc(C)cc2)nc(-c2ccccc2)c1-c1ccccc1	4.6µM*	-26%	3.3µM*	-2%	-95*	-12%	3%	7.9µM*	-5
Cc1nccc2c1[nH]c1ccccc12	?	-11%	0%	-18%	13	-7%	nt	nt	nt
Cc1sc2nc(C3CC3)nc(SCC(=O)N3c4ccccc4CC3C)c2c1C (stereo unspecified)	4.1µM*	nt	1.8µM*	nt	nt	-3%	-1%	7.1µM*	-1
Cc1cccc(N(CC(=O)Nc2ccccc2C(F)(F)F)S(=O)(=O)c2ccccc2)c1C	?	-11%	?	-15%	-26	-1%	nt	nt	nt
COc1ccc(CN2CCC(C(=O)NCCc3ccc(OC)c(OC)c3)CC2)c(OC)c1	?	nt	-1%	1%	-9	-20%	-27%	?	-8
C=CCN=c1scc(-c2ccccc2)n1/N=C/c1ccccn1	2.8µM*	2.2µM*	?	13%	-99*	10%	?	2µM*	-15
CCN(CC)S(=O)(=O)c1ccc(-c2nnco2)cc1	0%	-17%	-2%	-5%	24	-4%	nt	nt	nt
COc1cc(NC(=S)NC(=O)c2ccc(C(C)(C)C)cc2)ccc1NC(=O)c1cccs1	?	?	1µM*	8%	-97*	-12%	-10%	4µM*	1
NSc1nc(N)c2nc(-c3ccccc3)c(-c3ccccc3)nc2n1	-16%[46.1 µM]	-21%	-5%	-20%	32	?	nt	nt	nt
O=C(NCC12CC3CC(CC(C3)C1)C2)c1cc2nc(-c3ccc(F)cc3)cc(C(F)(F)F)n2n1	nt	-19%	25%[46.1 µM]	-18%	2	-15%	nt	nt	nt
Cc1cc(C(=O)Cn2nnc3ccccc3c2=O)c(C)n1-c1ccccc1F	3.2µM*	nt	1.1µM*	-7%	-87*	?	14µM*	4.5µM*	-19
CCc1ccc(S(=O)(=O)c2c(C(=O)c3ccc(C)c(C)c3)cnc3ccccc23)cc1	-13%[46.1 µM]	-2%[7.34 µM]	nt	-8%[7.34 µM]	33	-22%	nt	nt	nt
COc1cccc(CNc2cccc3cccnc23)c1O	17%	nt	-19%	nt	27	20%	-9%	7%	1
CSc1nnc2c3ccccc3n(Cc3ccccc3)c2n1	-4%	nt	-6%	-5%	-23	-47%	nt	nt	nt
CC(C)c1ccc(NC(=O)Cn2cc(S(=O)(=O)Cc3cccc(Cl)c3)c3ccccc32)cc1	nt	-28%	-3%[46.1 µM]	-25%	?	-4%	nt	nt	nt
CCN(CC)S(=O)(=O)c1ccc(C2=NOC3(C2)N(C)c2ccccc2C3(C)C)cc1 (stereo unspecified)	1.8µM*	-17%	0.73µM*	14%	-76*	-27%	8%	5µM*	-8
C[C@]12CC[C@@H]3c4ccc(O)cc4CC[C@H]3[C@@H]1CC[C@@H]2O	?	-6%	?	-19%	-24	-17%	nt	nt	nt	G2M arrest HeLa=10*
CCc1cccc(C)c1NC(=O)CSc1nnc(N)s1	nt	-10%	-17%[46.1 µM]	-11%	-16	31%	nt	nt	nt
CCC1(O)CC2CN(CCc3c([nH]c4ccccc34)[C@@](C(=O)OC)(c3cc4c(cc3OC)N(C=O)C3[C@]45CCN4CC=C[C@@](CC)([C@@H](OC(C)=O)[C@]3(O)C(=O)OC)[C@H]45)C2)C1 (stereo partly specified)	13µM*!	nt	nt	nt	nt	nt	nt	nt	nt	G2M arrest HeLa=?
CCC(C)n1c(=O)c2sccc2n2c(CCCC(=O)NCc3ccccc3Cl)nnc12 (stereo unspecified)	nt	-5%	22%[46.1 µM]	-10%	-26	-6%	nt	nt	nt
C/C(=N/OCO/N=C(/C)c1ccc(F)cc1)c1ccc(F)cc1	?	-19%	3.2µM*	-3%	-19	-4%	20%	22µM*	1
CCn1c(C)c(C2N3CC4(C)CN2CC(CC)(C3)C4=O)c2ccccc21 (stereo unspecified)	-6%[46.1 µM]	-7%	?	-6%	3	-13%	nt	nt	nt
O=C(N/N=C/c1c(O)ccc2ccccc12)c1cccc(C(F)(F)F)c1	2.6µM*	3.5µM*	?	?	-105*	?	-18%	?	8
C[C@]12Cc3cn4c(nc3C=C1CCC1C2CC[C@@]2(C)[C@H]1CC[C@@]2(O)C#N)nc1ccccc14 (stereo partly specified)	10µM*	nt	5.2µM*	nt	nt	nt	nt	nt	nt	G2M arrest HeLa=?
SMILES	MARV entry inh	VACV mCherry inh	Lassa entry inh	VACV Venus inh	HCMV antiviral	FMDV inh	WI-38 cytotox	PNC inh conf	PC3M casp3-7	others
Cc1c2ccncc2c(C)c2c1[nH]c1ccccc12	4.1µM*	11µM*	6.5µM*	10µM*	nt	-21%	-6%	?	3	G2M arrest HeLa=?
Cc1ccc(OCC(=O)Nc2sc3c(c2C(N)=O)CCCC3)c(C(C)(C)C)c1	nt	-7%	3%[46.1 µM]	-24%	-21	-7%	nt	nt	nt
CCOC(=O)NC1(NC(C)C)Oc2ccccc2O1	13%	-7%	-19%	-20%	14	-18%	nt	nt	nt
Cc1ccccc1C(=O)NNC(=S)Nc1cccc(C(F)(F)F)c1	?	?	?	?	-13	13%	-3%	-20%	-7
CCOC(=O)NC1(Nc2ccc(C)cc2)Oc2ccccc2O1	-12%	-25%	?	-12%	40	13%	8%	-18%	-6
Cc1ccc(C(C)C)c(OCc2ccc(C(=O)N/N=C/c3ccc(C(=O)O)cc3)cc2)c1	nt	nt	nt	nt	0	-23%	nt	nt	nt
O=c1c2ccccc2nnn1CSc1ccc2ccccc2n1	13%	-16%	-1%	-6%	-39	2%	19%	?	-8
CCc1cccc(CC)c1NC(=O)C(CC)n1nc(C)n2c(cc3cc(C)ccc32)c1=O (stereo unspecified)	4%[46.1 µM]	-18%	13%[46.1 µM]	-15%	-1	-7%	nt	nt	nt
Cc1ccc(Cl)cc1N(CC(=O)N1CCCCCC1)S(C)(=O)=O	7%	-15%	9%	-12%	20	-7%	6%	8%	-6
O=C(Cc1coc2ccc3ccccc3c12)Nc1nnc(C2CC2)s1	?	13µM*	2.5µM*	13%	-77*	-18%	-7%	7.9µM*	1
CC12CCC3c4ccc(O)cc4CCC3C1CCC2O (stereo unspecified)	nt	nt	nt	nt	nt	-12%	nt	nt	nt
CN(C)c1ccc(N=Nc2ccccc2C(=O)OCC(=O)NC2CCCC2)cc1	?	-5%	?	-13%	?	1%	?	?	-13
CC(=O)Nc1nonc1-c1nc2ccccc2n1CCC(C)C	?	?	-5%	-24%	?	-25%	nt	nt	nt
